# About 83,000 compounds went through this panel and 20% of them were active in at least one assay; those are over-represented in the sample as a whole.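 Single-dose data. Exposure time 48 hours. Values below 10 considered active.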 Values without a mark were called inactive. Active and inactive are the calls of the source.
# Key:
# Experiment in all cases: NCI-60 one-dose screen, 48 h (100 = growth as untreated, 0 = no growth, -100 = all killed)
# Conditions in all cases: 10 µM unless noted
# SR leukemia = test system: SR leukemia
# RPMI-8226 leukemia = test system: RPMI-8226 leukemia
# OVCAR-8 ovarian = test system: OVCAR-8 ovarian
# OVCAR-5 ovarian = test system: OVCAR-5 ovarian
# OVCAR-4 ovarian = test system: OVCAR-4 ovarian
# SK-OV-3 ovarian = test system: SK-OV-3 ovarian
# IGROV1 ovarian = test system: IGROV1 ovarian
# HS 578T breast = test system: HS 578T breast
# NCI/ADR-RES ovarian = test system: NCI/ADR-RES ovarian
# T-47D breast = test system: T-47D breast
# BT-549 breast = test system: BT-549 breast
# MDA-MB-435 melanoma = test system: MDA-MB-435 melanoma
# SW-620 colon = test system: SW-620 colon
# MCF7 breast = test system: MCF7 breast
# HCT-116 colon = test system: HCT-116 colon
# HCC-2998 colon = test system: HCC-2998 colon
# KM12 colon = test system: KM12 colon
Structure (SMILES),growth (SR leukemia),growth (RPMI-8226 leukemia),growth (OVCAR-8 ovarian),growth (OVCAR-5 ovarian),growth (OVCAR-4 ovarian),growth (SK-OV-3 ovarian),growth (IGROV1 ovarian),growth (HS 578T breast),growth (NCI/ADR-RES ovarian),growth (T-47D breast),growth (BT-549 breast),growth (MDA-MB-435 melanoma),growth (SW-620 colon),growth (MCF7 breast),growth (HCT-116 colon),growth (HCC-2998 colon),growth (KM12 colon)
COc1ccc(/C(=N\N=C(N)N)c2ccc(Cl)cc2)cc1OC,42.7%,70.4%,87.2%,78.2%,88.4%,78.5%,51.5%,67.5%,99.3%,68%,81.2%,58%,73.6%,54.5%,34.8%,69.8%,61.5%
NS(=O)(=O)c1ccc(Nc2nc(N/N=C/C=C/c3ccccc3)nc(Nc3ccccc3)n2)cc1,14.9%,28.5%,50%,99.2%,49.6%,78.3%,36.8%,39.7%,91.1%,18.9%,65.9%,51.6%,51.1%,16%,29.5%,38.3%,55.4%
CCc1cccc2c3c(sc12)C(c1ccc(F)cc1)C(C#N)=C(/N=C/c1ccc(Cl)cc1)O3 (centres undefined),18.8%,21.5%,13.6%,29.1%,80.6%,42.6%,29.9%,-1.77% (active),7.87% (active),30.7%,2.79% (active),-5.71% (active),37.6%,14%,11.4%,10.3%,16.1%
CCNC(=O)Oc1ccc(/C(=C(/C)c2ccc(Cl)cc2)c2ccc(OCCN3CCCCCC3)cc2)cc1,-5.81% (active),-14.9% (active),51.5%,53.5%,43.4%,63.2%,49.5%,-3.08% (active),38.1%,10.8%,77.5%,22.5%,-74.5% (active),-37.8% (active),-80% (active),26.1%,12.7%
Cc1ccsc1[C@H]1c2[nH]c3ccccc3c2C[C@H]2C(=O)N(CCCCCCC(=O)NO)CC(=O)N12,42%,58.8%,79.2%,73.7%,106%,105%,87.4%,85.4%,95.9%,57.6%,106%,90.6%,82.5%,50.1%,68.1%,88.1%,81.1%
N#Cc1nc(-c2ccccc2)oc1N1CCC(C2(C(F)(F)F)N=N2)CC1,85.1%,97.2%,97.6%,109%,96.4%,96.2%,108%,96.7%,102%,95.6%,136%,101%,98.8%,89.1%,104%,107%,96.2%
CCOP(=O)(OCC)OC[C@]12CCC(C)(C)C[C@H]1C1=CC[C@@H]3[C@@]4(C)CC[C@H](OP(=O)(OCC)OCC)C(C)(C)[C@@H]4CC[C@@]3(C)[C@]1(C)CC2,35%,5.23% (active),60.4%,75.2%,65.9%,73.2%,68.1%,83.2%,65.8%,26.2%,54.1%,62.1%,68.4%,28.1%,18.5%,73.1%,63.9%
C=C(C)[C@@H]1CC[C@]2(COP(=O)(OCC)OCC)CC[C@]3(C)[C@H](CC[C@@H]4[C@@]5(C)CC[C@H](OP(=O)(OCC)OCC)C(C)(C)[C@@H]5CC[C@]43C)[C@@H]12,30.2%,-18.1% (active),40.5%,84.3%,65.5%,77.2%,74.5%,74.7%,31.8%,20.8%,65%,61%,38.4%,0.255% (active),6.75% (active),19.9%,54.2%
O=C(NCCNc1cc(-c2cn(-c3ccccc3)nc2-c2cccc(O)c2)ccn1)Nc1cc(C(F)(F)F)cc(C(F)(F)F)c1,81.3%,94.7%,98.5%,97.3%,91.6%,104%,82.2%,93.9%,91.9%,90.5%,99.4%,98.4%,101%,87.2%,89.5%,96.2%,1.09% (active)
CCN(CC)c1ccc(/C=N/NC(=O)c2ccc(NS(C)(=O)=O)cc2)cc1,13.5%,42%,9.7% (active),49.4%,35.6%,35.4%,21.2%,65.6%,58.3%,27.4%,28.4%,37.3%,40.5%,9.25% (active),21.3%,45.7%,18.1%
CC(=O)c1cc(C(=O)N2c3ccccc3Sc3ccccc32)n2c1ccc1ccccc12,11%,48.3%,71.5%,86.6%,78.1%,59.8%,52.7%,55.1%,35.9%,75.5%,52.6%,3.08% (active),41.6%,30.5%,25.6%,87.8%,44.6%
CSc1ccc(C(=NNS(=O)(=O)c2ccc(C)cc2)c2ccc(Cl)cc2)cc1,114%,97.8%,99.5%,94.3%,102%,111%,96.8%,101%,98.2%,89.7%,118%,106%,102%,88.2%,98.2%,103%,97.1%
CCNC(=O)Oc1ccc(/C(=C(/C)c2ccc(OC)cc2)c2ccc(OCCN3CCCCCC3)cc2)cc1,-20.7% (active),12.1%,68.4%,72.7%,62.7%,79%,65.4%,16.2%,59.4%,26.6%,73.3%,43.7%,-25.9% (active),8.81% (active),13.4%,67.9%,39.6%
COc1ccc2c(c1)c(/C=N/Nc1ccnc3cc(Cl)ccc13)cn2C,-22.6% (active),-43% (active),-66.8% (active),-87.3% (active),-76.7% (active),-89.2% (active),-82% (active),-53.1% (active),-71.1% (active),-64.1% (active),-76.9% (active),-92.9% (active),-76.6% (active),-80.2% (active),-82.3% (active),-86.3% (active),-78.1% (active)
CN1CCN(Cc2ccc(NC(=O)c3cncc(C#Cc4cnc5ccc(O[C@@H]6CCOC6)nn45)c3)cc2C(F)(F)F)CC1,-29.7% (active),-24.1% (active),-60.1% (active),-66% (active),-73.7% (active),-67.8% (active),-51.9% (active),-46.9% (active),-34.5% (active),-29.2% (active),-81.9% (active),-97.6% (active),-28% (active),-68.1% (active),-73.1% (active),-85% (active),-82.4% (active)
CCCc1[nH]c(-c2cc(N)ccc2Cl)c2c1C(=O)CCCC2,85.8%,89.7%,96.4%,94.7%,95.9%,103%,91.6%,89.9%,95.2%,75.7%,111%,99.5%,105%,87.1%,95.2%,101%,93.7%
CN1CCN(Cc2ccc(NC(=O)c3cncc(C#Cc4cnc5ccc(OCC6COC6)nn45)c3)cc2C(F)(F)F)CC1,-22.7% (active),-24.4% (active),-54.5% (active),-75.1% (active),-69.9% (active),-22.6% (active),-39% (active),-37.3% (active),-34.4% (active),-1.42% (active),-71.5% (active),-92.3% (active),-29.8% (active),-70.8% (active),-78.6% (active),-77.4% (active),-73.6% (active)

# — PubChem BioAssay (NCI)
